The results in this text go back to PubChem BioAssay (NCI).

This is part of a sample that, as a whole, favours compounds with a hit. Of some 83,000 tested, about 20% had one in any assay.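 Single-dose data. Exposure time 48 hours. Values below 10 considered active.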 Values without a mark were called inactive. Active and inactive are the calls of the source.

One assay deals with NCI-H322M lung. In words: NCI-60 one-dose screen, 48 h (100 = growth as untreated, 0 = no growth, -100 = all killed). The note with it: 10 µM unless noted.
For `COc1ccc(-c2cn(-c3ccccc3)c(-c3ccccc3)n2)cc1OC`, the growth is 88.4%.
Still for that read-out and setting: the value for `O=c1ccn(C2OC(CO)C(O)C2F)c(=O)[nH]1` (centres undefined) was 117%.
Still for that read-out and setting: the figure for `c1ccc(N2CCN(c3nncc4ccccc34)CC2)nc1` is 114%; for `CCOc1ccccc1C(=O)OCC(=O)Nc1cccc(S(=O)(=O)N(C)C)c1` it is 124%; for `O=[N+]([O-])c1ccc(N/N=C\c2ccccc2[N+](=O)[O-])nc1` it is 105%.
The same measure, in the same setting: the value for `O[C@@H]1Cc2ccc3ccccc3c2N[C@H](c2ccoc2)C1` was 112%; that for `CCOC(=O)/C=C(/C)Sc1cc(O)c2ccccc2c1O` was -19.9% (active).
With `CCc1ccc(CCN2C(=O)c3ccccc3C2=O)nc1`, the growth was 108%.
On to `O=C1C(=O)c2ccc(Br)cc2-c2cc(Br)ccc21`, for which the growth was 91.2%.
Turning to `COc1cc(/C=C/C(=O)N2CCN(C(=O)/C=C/c3ccccc3)CC2)cc(OC)c1OC`, the growth was 104%.
Still for that read-out and setting: the value for `Cc1nn(-c2ccc(Cl)cc2)c2nc3c(nc12)C(=O)c1ccccc1-3` was 63.1%.
In the case of `COc1cc(C2NC(c3ccc(Cl)cc3)C(C)/C(=N/NC(N)=S)C2C)cc(OC)c1OC` (centres undefined), the growth is 97.7%.
For the compound `COC(=O)c1ccc2c(c1)nc(-c1ccc(O)c(OC)c1)n2-c1cc(C(C)(C)C)[nH]n1`, the growth was 103%.
Still for that read-out and setting: the value for `COC(=O)[C@]1(C(C)C)N[C@H](c2cn(-c3ccccc3)nc2-c2ccccc2)[C@@H]2C(=O)N(c3ccc(Cl)cc3)C(=O)[C@@H]21` was 99.1%; that for `C[n+]1c2ccccc2c(NC2CCNCC2)c2[nH]c3ccccc3c21` was -38.2% (active).
Still for that read-out and setting: the value for `COc1cc2c(cc1OCCCCCn1c(-c3ccc(OCc4ccccc4)cc3)nc3cc(N4CCOCC4)ccc31)N=C[C@@H]1CCCN1C2=O` was 27.8%.
As for `CSc1nnc(C2=CC(=O)c3ccccc3C2=O)n1-c1ccccc1`, the growth was 91.1%.
As for `COc1cccc2c1O/C(=C\c1c([N+](=O)[O-])ncn1C)C2=O`, the growth is 84.7%.
For the compound `CCC1=C(c2ccc(OC)cc2)C(C)(C)Oc2c1ccc(O)c2CN1CCCC1`, the growth was 47.7%.
As to `CCCCn1c(Cc2ccc(Cl)cc2)nc2cc(OC)c(OC)cc2c1=O`, the growth was 97.3%.
On the same count and under the same terms, the figure for `ClC1C2CC(c3ccccc32)C1Cl` (centres undefined) is 123%; for `CC(c1ccccn1)C(C)(O)C(C)c1ccccn1` (centres undefined) it is 118%; for `O=C(Nc1ccccc1Cl)c1cnc2ccc(C3CCNCC3)cn12` it is 23.1%.
Consider `O=C(OCCBr)c1ccc(Cl)c([N+](=O)[O-])c1`, for which the growth is 28.6%.
Same read-out and setting: the figure for `CO[C@H]1/C=C/O[C@@]2(C)Oc3c(C)c(O)c4c(O)c(c(/C=N/N5CCN(C)CC5)c(O)c4c3C2=O)NC(=O)/C(C)=C\C=C\C(C)[C@H](O)[C@@H](C)[C@@H](O)[C@@H](C)[C@@H](OC(C)=O)[C@@H]1C` (some centres undefined) is 112%; for `CC(=O)c1nc2ccccc2n1CCn1cc(CC(N)C(=O)O)c2ccccc21` (centres undefined) it is 93.6%; for `CCCCCCOc1ccc(/C=N/NC(N)=S)cc1` it is 122%.
Same read-out and setting: the value for `Cc1ccccc1NC(=O)c1cc2ccccc2cc1O` was 24.6%.
Still for that read-out and setting: the value for `CC[C@]1(O)CC2CN(CCc3c([nH]c4ccccc34)[C@@](C(=O)OC)(c3cc4c(cc3OC)N(C)[C@H]3[C@@](O)(C(=O)OC)[C@H](OC(C)=O)[C@]5(CC)C=CCN6CC[C@]43[C@@H]65)C2)C1` (some centres undefined) was 54.4%.
In the case of `CN(C)c1ccc(/C=C(\C#N)c2nc3ccccc3c(=O)[nH]2)cc1`, the growth was 89.7%.
Take `CC(=O)c1cc(C(=O)c2ccc3c(c2)Sc2ccccc2N3)c2c(C)cc(C)cn12`: the growth was 44.9%.
On the same count and under the same terms, the figure for `CCn1c2ccccc2c2ccc(C(C)=O)cc21` is 126%.
Same read-out and setting: the figure for `Clc1ncn[nH]1` is 98.4%; for `Cc1cc(N2CCOCC2)nc(N2CCOCC2)n1` it is 92.2%.
Same read-out and setting: the figure for `Oc1ccc(Cc2ccc(O)c(C3CC(c4ccc(Cl)cc4)=NN3)c2)cc1C1CC(c2ccc(Cl)cc2)=NN1` (centres undefined) is 7.95% (active).
Regarding `c1cncc(CNc2ccccc2-c2nnc(Nc3ccc4c(c3)OCO4)o2)c1`, the growth is 46.6%.
As to `COc1cc2c(C#N)n3c(c2cc1OC)C(=O)C(c1ccccc1)Oc1ccccc1-3` (centres undefined), the growth is 85.5%.

The next assay concerns HOP-62 NSCLC. The description is as above. The note with it: 10 µM unless noted.
Regarding `COc1ccc(-c2cn(-c3ccccc3)c(-c3ccccc3)n2)cc1OC`, the growth was 102%.
Take `O=c1ccn(C2OC(CO)C(O)C2F)c(=O)[nH]1` (centres undefined): the growth was 103%.
The same measure, in the same setting: the figure for `c1ccc(N2CCN(c3nncc4ccccc34)CC2)nc1` is 102%; for `CCOc1ccccc1C(=O)OCC(=O)Nc1cccc(S(=O)(=O)N(C)C)c1` it is 94.2%; for `O=[N+]([O-])c1ccc(N/N=C\c2ccccc2[N+](=O)[O-])nc1` it is 123%.
On to `O[C@@H]1Cc2ccc3ccccc3c2N[C@H](c2ccoc2)C1`, for which the growth is 98.8%.
Same read-out and setting: the figure for `CCOC(=O)/C=C(/C)Sc1cc(O)c2ccccc2c1O` is 157%; for `CCc1ccc(CCN2C(=O)c3ccccc3C2=O)nc1` it is 102%.
Regarding `O=C1C(=O)c2ccc(Br)cc2-c2cc(Br)ccc21`, the growth is 76.3%.
Regarding `COc1cc(/C=C/C(=O)N2CCN(C(=O)/C=C/c3ccccc3)CC2)cc(OC)c1OC`, the growth is 103%.
Still for that read-out and setting: the figure for `Cc1nn(-c2ccc(Cl)cc2)c2nc3c(nc12)C(=O)c1ccccc1-3` is 51.7%; for `COc1cc(C2NC(c3ccc(Cl)cc3)C(C)/C(=N/NC(N)=S)C2C)cc(OC)c1OC` (centres undefined) it is 99%.
Consider `COC(=O)c1ccc2c(c1)nc(-c1ccc(O)c(OC)c1)n2-c1cc(C(C)(C)C)[nH]n1`, for which the growth is 128%.
Same read-out and setting: the figure for `COC(=O)[C@]1(C(C)C)N[C@H](c2cn(-c3ccccc3)nc2-c2ccccc2)[C@@H]2C(=O)N(c3ccc(Cl)cc3)C(=O)[C@@H]21` is 95.7%.
With `C[n+]1c2ccccc2c(NC2CCNCC2)c2[nH]c3ccccc3c21`, the growth is 26.5%.
For `COc1cc2c(cc1OCCCCCn1c(-c3ccc(OCc4ccccc4)cc3)nc3cc(N4CCOCC4)ccc31)N=C[C@@H]1CCCN1C2=O`, the growth was 20%.
Same read-out and setting: the value for `CSc1nnc(C2=CC(=O)c3ccccc3C2=O)n1-c1ccccc1` was 100%; that for `COc1cccc2c1O/C(=C\c1c([N+](=O)[O-])ncn1C)C2=O` was 105%; that for `CCC1=C(c2ccc(OC)cc2)C(C)(C)Oc2c1ccc(O)c2CN1CCCC1` was 18.7%.
On to `CCCCn1c(Cc2ccc(Cl)cc2)nc2cc(OC)c(OC)cc2c1=O`, for which the growth was 91.2%.
Still for that read-out and setting: the figure for `ClC1C2CC(c3ccccc32)C1Cl` (centres undefined) is 129%; for `CC(c1ccccn1)C(C)(O)C(C)c1ccccn1` (centres undefined) it is 101%; for `O=C(Nc1ccccc1Cl)c1cnc2ccc(C3CCNCC3)cn12` it is 58.3%.
On to `O=C(OCCBr)c1ccc(Cl)c([N+](=O)[O-])c1`, for which the growth was 131%.
Still for that read-out and setting: the figure for `CO[C@H]1/C=C/O[C@@]2(C)Oc3c(C)c(O)c4c(O)c(c(/C=N/N5CCN(C)CC5)c(O)c4c3C2=O)NC(=O)/C(C)=C\C=C\C(C)[C@H](O)[C@@H](C)[C@@H](O)[C@@H](C)[C@@H](OC(C)=O)[C@@H]1C` (some centres undefined) is 99.4%; for `CC(=O)c1nc2ccccc2n1CCn1cc(CC(N)C(=O)O)c2ccccc21` (centres undefined) it is 97.7%.
As to `CCCCCCOc1ccc(/C=N/NC(N)=S)cc1`, the growth was 100%.
The same measure, in the same setting: the value for `Cc1ccccc1NC(=O)c1cc2ccccc2cc1O` was 39.2%; that for `CC[C@]1(O)CC2CN(CCc3c([nH]c4ccccc34)[C@@](C(=O)OC)(c3cc4c(cc3OC)N(C)[C@H]3[C@@](O)(C(=O)OC)[C@H](OC(C)=O)[C@]5(CC)C=CCN6CC[C@]43[C@@H]65)C2)C1` (some centres undefined) was 31.7%.
For `CN(C)c1ccc(/C=C(\C#N)c2nc3ccccc3c(=O)[nH]2)cc1`, the growth was 105%.
Still for that read-out and setting: the value for `CC(=O)c1cc(C(=O)c2ccc3c(c2)Sc2ccccc2N3)c2c(C)cc(C)cn12` was 20.8%; that for `CCn1c2ccccc2c2ccc(C(C)=O)cc21` was 103%; that for `Clc1ncn[nH]1` was 98.6%.
For `Cc1cc(N2CCOCC2)nc(N2CCOCC2)n1`, the growth was 82.2%.
On the same count and under the same terms, the figure for `Oc1ccc(Cc2ccc(O)c(C3CC(c4ccc(Cl)cc4)=NN3)c2)cc1C1CC(c2ccc(Cl)cc2)=NN1` (centres undefined) is 31.6%.
On the same count and under the same terms, the figure for `c1cncc(CNc2ccccc2-c2nnc(Nc3ccc4c(c3)OCO4)o2)c1` is 27.2%; for `COc1cc2c(C#N)n3c(c2cc1OC)C(=O)C(c1ccccc1)Oc1ccccc1-3` (centres undefined) it is 53.8%.
